Experimental findings from the supplement of paper PMC8728848 are described below.

Shown is part of a subset that was picked to be rich in the strongest signals.

Holding throughout (assay): glycan array binding signal (z-score within array); higher = stronger binding
Conditions in all cases: glycan notation: IUPAC condensed, linker removed

Assay [1] concerns the target Fuc(a1-2)Gal(b1-3)GlcNAc(b1-2)Man(a1-3)[Fuc(a1-2)Gal(b1-3)GlcNAc(b1-2)Man(a1-6)]Man(b1-4)GlcNAc(b1-4)[Fuc(a1-6)]GlcNAc. In outline:
(§1)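 Glycan array data were curated from 3228 arrays in the Consortium for Functional Glycomics database and kept only where the protein sequence was available. Glycan names were converted to IUPAC-condensed notation, and columns mapping to the same glycan were averaged. The binding signal is a within-array Z-score, averaged across arrays of the same protein sequence at different concentrations or buffers and across linkers. Negative Z-scores can be read as non-binding.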

The target of assay [2] is Fuc(a1-2)Gal(b1-3)[Fuc(a1-4)]GlcNAc. In a few lines: as §1
In assay [3] the target is Fuc(a1-2)Gal(b1-3)[Fuc(a1-4)]GlcNAc(b1-2)Man(a1-3)[Fuc(a1-2)Gal(b1-3)[Fuc(a1-4)]GlcNAc(b1-2)Man(a1-6)]Man(b1-4)GlcNAc(b1-4)GlcNAc. In a few lines:
as §1

In assay [4] the target is Fuc(a1-2)Gal(b1-3)[Fuc(a1-4)]GlcNAc(b1-2)Man(a1-6)[Fuc(a1-2)Gal(b1-3)[Fuc(a1-4)]GlcNAc(b1-2)Man(a1-3)]Man(b1-4)GlcNAc(b1-4)[Fuc(a1-6)]GlcNAc. In outline:
as §1

Assay [5] addresses Fuc(a1-2)Gal(b1-4)[Fuc(a1-3)]GlcNAc(b1-2)Man(a1-6)[Fuc(a1-2)Gal(b1-4)[Fuc(a1-3)]GlcNAc(b1-2)Man(a1-3)]Man(b1-4)GlcNAc(b1-4)[Fuc(a1-6)]GlcNAc. In a few lines: as §1
The target of assay [6] is Fuc(a1-2)Gal(b1-4)[Fuc(a1-3)]GlcNAc(b1-3)Gal(b1-4)[Fuc(a1-3)]GlcNAc(b1-3)Gal(b1-4)[Fuc(a1-3)]GlcNAc. In a few lines:
as §1

Assay [7] deals with Fuc(a1-2)Gal(b1-4)[Fuc(a1-3)]GlcNAc(b1-3)GalNAc. In a few lines:
as §1

Assay [8] addresses Fuc(a1-2)[Gal(a1-3)]Gal. In outline:
as §1

Assay [9] concerns the target Fuc(a1-2)[Gal(a1-3)]Gal(b1-4)GlcNAc(b1-2)Man(a1-3)[Fuc(a1-2)[Gal(a1-3)]Gal(b1-4)GlcNAc(b1-2)Man(a1-6)]Man(b1-4)GlcNAc(b1-4)GlcNAc. In outline:
as §1

The target in assay [10] is Fuc(a1-2)[GalNAc(a1-4)]Gal(b1-4)GlcNAc. In outline: as §1
The target in assay [11] is Fuc(a1-3)[Gal(b1-4)]GlcNAc(b1-2)Man(a1-3)[Fuc(a1-3)[Gal(b1-4)]GlcNAc(b1-2)Man(a1-6)]Man(b1-4)GlcNAc(b1-4)[Fuc(a1-6)]GlcNAc. In outline:
as §1

In assay [12] the target is Fuc(a1-3)[Gal(b1-4)]GlcNAc(b1-3)GalNAc. In a few lines: as §1
For assay [13], the target named is Fuc(a1-3)[Gal3S(b1-4)]GlcNAc. In a few lines:
as §1

The target of assay [14] is Gal(a1-3)Gal(b1-4)[Fuc(a1-3)]GlcNAc(b1-2)Man(a1-3)[Gal(a1-3)Gal(b1-4)[Fuc(a1-3)]GlcNAc(b1-2)Man(a1-6)]Man(b1-4)GlcNAc(b1-4)GlcNAc. In a few lines:
as §1

For assay [15], the target named is Gal(b1-2)Gal. In a few lines:
as §1

Assay [16] concerns the target Gal(b1-3)GalNAc(b1-3)Gal(a1-4)Gal(b1-4)Glc. In a few lines:
as §1

For assay [17], the target named is Gal(b1-3)[Fuc(a1-4)]GlcNAc(b1-3)Gal(b1-3)[Fuc(a1-4)]GlcNAc. In a few lines: as §1
For assay [18], the target named is Gal(b1-4)GlcNAc(b1-2)Man(a1-3)[Gal(b1-4)GlcNAc(b1-2)Man(a1-6)]Man(b1-4)GlcNAc(b1-4)GlcNAc. In outline:
as §1

In assay [19] the target is Gal(b1-4)GlcNAc(b1-2)Man(a1-3)[GlcNAc(b1-2)Man(a1-6)]Man(b1-4)GlcNAc(b1-4)GlcNAc. In a few lines: as §1
The target in assay [20] is Gal(b1-4)GlcNAc(b1-2)Man(a1-3)[Man(a1-6)]Man(b1-4)GlcNAc(b1-4)GlcNAc. In a few lines:
as §1

Assay [21] deals with Gal3S6S(b1-4)GlcNAc. In a few lines: as §1
The target of assay [22] is Gal6P(b1-4)GlcNAc. In outline: as §1
Assay [23] concerns the target GalNAc(a1-3)Gal. In outline:
as §1

B1: Strep tagII-anxA1 (Homo sapiens), P04083 (protein)
chain: MAMVSEFLKQAWFIENEEQEYVQTVKSSKGGPGSAVSPYPTFNPSSDVAALHKAIMVKGVDEATIIDILTKRNNAQRQQIKAAYLQETGKPLDETLKKALTGHLEEVVLALLKTPAQFDADELRAAMKGLGTDEDTLIEILASRTNKEIRDINRVYREELKRDLAKDITSDTSGDFRNALLSLAKGDRSEDFGVNEDLADSDARALYEAGERRKGTDVNVFNTILTTRSYPQLRRVFQKYTKYSKHDMNKVLDLELKGDIEKCLTAIVKCATSKPAFFAEKLHQAMKGVGTRHKALIRIMVSRSEIDMNDIKAFYQKMYGISLCQAILDETKGDYEKILVALCGGN
For B1, the “glycan array binding signal (z-score)” value in [1] amounted to 0.314; in assay [2] it was 5.05; in [3], 10.7; in assay [4] it was 3.12; in [5], 3.12; in [6], 0.054. Also, the “glycan array binding signal (z-score)” value in assay [7] is -0.317; in [8] it was -0.612; in assay [9] it was 1.69; in [10], -0.304; in [11], 2.81; in assay [12] it was -0.209. Moreover, the “glycan array binding signal (z-score)” value in assay [13] is 0.479; in [14], 3.62; in [15] it was -0.402; in assay [16], -0.44; in [17], -0.366; in assay [18] it was -0.682. Further, the “glycan array binding signal (z-score)” value in assay [19] is -0.567; in [20] it was 1.08; in assay [21], 0.386; in assay [22] it was -0.017; in [23] it was 0.67.
